From PubChem BioAssay
A selection: hits, their analogues and other compounds. The true share with any hit is near 1.4%.
AmpC detergent: inhibitors of E. coli AmpC beta-lactamase with detergent | P00811 | AmpC hydrolysis of nitrocefin, absorbance 480 nm, 0.01% Triton | Potency, µM (highest dose often 114 µM), usual class: inhibitors | 370,000 compounds, 0.041% hits; further: nearly all actives have a fitted effect of over 25% in size
Target sequence (P00811 whole entry, looked up): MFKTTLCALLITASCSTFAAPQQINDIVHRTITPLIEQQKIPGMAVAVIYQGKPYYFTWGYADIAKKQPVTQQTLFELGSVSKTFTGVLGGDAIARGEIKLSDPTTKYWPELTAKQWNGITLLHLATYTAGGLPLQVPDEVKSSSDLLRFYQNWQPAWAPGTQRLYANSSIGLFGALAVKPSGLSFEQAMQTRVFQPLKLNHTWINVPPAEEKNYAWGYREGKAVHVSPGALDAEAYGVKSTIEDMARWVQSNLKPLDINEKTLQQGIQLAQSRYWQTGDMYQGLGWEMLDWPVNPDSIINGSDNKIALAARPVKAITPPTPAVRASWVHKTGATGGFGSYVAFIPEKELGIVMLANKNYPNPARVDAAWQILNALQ
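AmpC (5.3 nM in the dispensed reagent) in 20 mM phosphate pH 7.0 with 0.01% (detergent screen) or 0.0001% Triton X-100 was preincubated with compounds for 15 min at room temperature. Nitrocefin was then added from an 800 uM solution, and hydrolysis was followed at 480 nm.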
AmpC inh no detg: inhibitors of E. coli AmpC beta-lactamase without detergent | P00811 | AmpC nitrocefin hydrolysis, absorbance 480 nm, 0.0001% Triton | Potency, µM (top dose mostly 57.1 µM), most hits filed as inhibitors | 330,000 compounds, 0.52% hits | AID 485341; further: nearly all actives have a fitted effect of over 20% in size
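AmpC (5.3 nM in the dispensed reagent) in 20 mM phosphate pH 7.0 with 0.01% (detergent screen) or 0.0001% Triton X-100 was preincubated with compounds for 15 min at room temperature. Nitrocefin was then added from an 800 uM solution, and hydrolysis was followed at 480 nm.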
RE007 growth inh: less growth of the S. pombe RE007 Vpr strain | S. pombe RE007 Vpr strain, BacTiter-Glo ATP luminescence, 24 h | 360,000 compounds, 0.21% hits | AID 651644 | Potency, µM (highest dose often 92.2 µM), hits mostly inhibitors; active means well fitted falling curve with a large enough effect; inconclusive means small, poorly fitted or top-dose-only effect; inactive means no such curve, though single readings can be large or run the other way; further: nearly all actives have a fitted effect of over 50% in size
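Fission yeast strain RE007, carrying one chromosomally integrated HIV-1 vpr copy, was seeded at OD 0.01 in PMG+AL medium with 23 nL pinned compound. After 24 h at 30 °C and 99% humidity, viability was read by BacTiter-Glo luminescence.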
Giardia FBPA inh-1: inhibitors of Giardia lamblia fructose-1,6-bisphosphate aldolase; A8B2U2; purified Giardia FBPA; Potency, µM (series often up to 59.6 µM), actives largely listed as inhibitors; 290,000 compounds, 0.71% hits; further: nearly all actives have a fitted effect of over 55% in size
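Giardia FBPA (40 nM reagent) was preincubated 10 min at RT with compound (up to 57.5 uM final), then substrate plus GAPDH/TPI/NAD/arsenate coupling system with diaphorase/resazurin was added; resorufin fluorescence (525/598 nm) was read after 20 min.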
TbPYK inhibitor: T. brucei pyruvate kinase inhibition | Q57TT1 | TbPYK enzyme, Kinase-Glo Plus ATP luminescence, 45 min | Potency, µM (series often up to 76.8 µM), usual class: inhibitors | 410,000 compounds, 0.12% hits | AID 624173; further: nearly all actives have a fitted effect of over 50% in size
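In this concentration-response screen, enzyme-free wells defined baseline while DMSO plates tracked drift. Each reaction combined TbPYK, substrate, compound and 130 uM ADP for 45 min at room temperature. Kinase-Glo Plus luminescence gave the signal.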
LmPK inh: blocks Leishmania mexicana pyruvate kinase activity; Q27686; purified LmPK, Kinase-Glo ATP luminescence, 1 h; Potency, µM (highest dose often 57.5 µM), most hits filed as inhibitors; 290,000 compounds, 0.37% hits; AID 1721
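qHTS format; LmPK 0.1 nM; substrates PEP 0.5 mM and ADP 0.1 mM. One-hour room-temperature incubation, then coupled luciferase luminescence; 0.5 nM enzyme wells mark activation.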
Giardia growth: blocks growth of Giardia lamblia trophozoites; shares compounds with Giardia FBPA inh-1; Giardia lamblia trophozoite growth inhibition; Potency, µM (titrated, usually from 57.5 µM), usual class: inhibitors; 1,500 compounds, 5% hits; AID 2785;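 further: trophozoites exposed to compound for 48 h at 37 °C; nearly all actives have a fitted effect of over 70% in size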
Mammalian tox: toxic to mammalian cells in Giardia aldolase counter-screen; shares compounds with Giardia FBPA inh-1; mammalian cell viability counter-screen, qHTS; Potency, µM (highest dose often 57.5 µM), most hits filed as inhibitors; 1,500 compounds, 4% hits; AID 2786;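 further: Chinese hamster ovary cells used as mammalian cytotoxicity surrogate; viability measured as cellular ATP by luminescence; compound exposure lasted 48 h before reading; nearly all actives have a fitted effect of over 60% in size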
Giardia FBPA inh-2: confirmation of Giardia fructose-bisphosphate aldolase inhibitors | Potency, µM (top dose mostly 57.5 µM), most hits filed as inhibitors | purified Giardia aldolase enzyme activity, qHTS | shares compounds with Giardia FBPA inh-1 | AID 2787 | 1,500 compounds, 5% hits; further: nearly all actives have a fitted effect of over 45% in size
Rabbit aldolase: rabbit FBP aldolase inhibition by Giardia aldolase hits; shares compounds with Giardia FBPA inh-1; Rabbit muscle FBPA enzyme inhibition, selectivity counter-screen; Potency, µM (titrated, usually from 57.5 µM), usual class: inhibitors; 1,500 compounds, 4% hits; further: nearly all actives have a fitted effect of over 60% in size
Target sequence (P00883 whole entry, looked up): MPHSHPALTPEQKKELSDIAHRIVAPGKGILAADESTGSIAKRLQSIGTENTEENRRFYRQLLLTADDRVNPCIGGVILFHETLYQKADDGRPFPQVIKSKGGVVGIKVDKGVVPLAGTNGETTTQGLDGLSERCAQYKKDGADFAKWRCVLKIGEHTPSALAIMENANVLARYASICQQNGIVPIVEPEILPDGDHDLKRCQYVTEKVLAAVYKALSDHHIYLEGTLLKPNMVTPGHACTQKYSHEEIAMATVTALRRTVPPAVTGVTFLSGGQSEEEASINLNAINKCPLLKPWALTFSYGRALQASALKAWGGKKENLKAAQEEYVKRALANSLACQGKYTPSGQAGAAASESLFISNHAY
GAPDH coupling: counter-screen for Giardia aldolase inhibitors: GAPDH coupling enzyme. shares compounds with Giardia FBPA inh-1. GAPDH coupling enzyme counterscreen, biochemical, qHTS. Potency, µM (doses to about 57.5 µM), usual class: inhibitors. 1,500 compounds, 6% hits; further: nearly all actives have a fitted effect of over 55% in size
Numbers stand for hits; [ ] = another dose, or the depositor's remark. Unless noted, the call rests on the fitted dose curve; in most records, active means well fitted curve in the direction sought with a large enough effect; inconclusive means small, poorly fitted or top-dose-only effect, or another doubt; inactive means no such curve, though single readings can be large; an effect the other way counts as inactive or inconclusive.

`COc1cc(/C=N/NC2=NS(=O)(=O)c3ccccc32)cc(OC)c1OC` gave AmpC detergent inactive, AmpC inh no detg inactive, RE007 growth inh inactive, Giardia FBPA inh-1 7.94µM, TbPYK inhibitor inactive, LmPK inh inactive, Giardia growth inactive, Mammalian tox inactive, Giardia FBPA inh-2 inactive, Rabbit aldolase inactive and GAPDH coupling inactive.
`CN(C)S(=O)(=O)c1ccc(C(=O)NCCS(=O)(=O)N2CCN(c3ccccc3)CC2)cc1` gave AmpC detergent inactive and TbPYK inhibitor inactive.
For COc1ccc(N2C(=O)CC(Sc3ncn[nH]3)C2=O)c(OC)c1 (stereo not drawn) the results were AmpC detergent inconclusive, AmpC inh no detg inactive, RE007 growth inh inactive, Giardia FBPA inh-1 inconclusive, TbPYK inhibitor inconclusive and LmPK inh inactive.
`O=C(Nc1ccc(O)cc1)c1cc2ccccc2c(=O)s1` gave AmpC detergent inactive, AmpC inh no detg inactive, RE007 growth inh inactive, Giardia FBPA inh-1 inactive, TbPYK inhibitor inactive and LmPK inh inactive.
`Cc1ccc(C(=O)NC2CCCC2)cc1S(=O)(=O)N1CCCCC1` gave AmpC detergent inconclusive, AmpC inh no detg inactive, RE007 growth inh inactive, Giardia FBPA inh-1 inactive, TbPYK inhibitor inactive and LmPK inh inactive.
Screening CCOc1ccc(-c2cc(CCCC(=O)NCCc3ccc(SC)cc3)no2)cc1 returned AmpC detergent inactive and TbPYK inhibitor inactive.
Screening CO/N=C/C(C#N)c1ncc(C(F)(F)F)cc1Cl (stereo not drawn) returned AmpC detergent inactive, AmpC inh no detg inactive, RE007 growth inh inactive, Giardia FBPA inh-1 20µM, TbPYK inhibitor inactive, LmPK inh inactive, Giardia growth inconclusive, Mammalian tox inactive, Giardia FBPA inh-2 inactive, Rabbit aldolase inactive and GAPDH coupling inactive.
For COc1ccc(C(=O)c2cn(Cc3cccc(C)c3)c3cc4c(cc3c2=O)OCCO4)cc1OC the results were AmpC detergent inactive and TbPYK inhibitor inactive.
For COc1ccc(OC)c(/C=N/NC2=NS(=O)(=O)c3ccccc32)c1 the results were AmpC detergent inactive, AmpC inh no detg inactive, RE007 growth inh inactive, Giardia FBPA inh-1 15.8µM, TbPYK inhibitor inactive, LmPK inh inactive, Giardia growth inactive[10.4 µM], Mammalian tox inactive, Giardia FBPA inh-2 inactive, Rabbit aldolase inactive and GAPDH coupling inactive.
Screening Cc1ccccc1-c1nc2ccccc2c(=O)n1/N=C/c1ccccc1[N+](=O)[O-] returned AmpC detergent inactive, AmpC inh no detg inactive, RE007 growth inh inactive, Giardia FBPA inh-1 4.46µM, TbPYK inhibitor inactive, LmPK inh inactive, Giardia growth 10µM, Mammalian tox inconclusive, Giardia FBPA inh-2 inconclusive, Rabbit aldolase inconclusive and GAPDH coupling 35.5µM.
Screening COc1ccccc1-n1c(CNC(=O)c2ccco2)n[nH]c1=S returned AmpC detergent inactive, AmpC inh no detg inactive, RE007 growth inh inactive, Giardia FBPA inh-1 11.2µM, TbPYK inhibitor inconclusive, LmPK inh inactive, Giardia growth inactive, Mammalian tox inactive, Giardia FBPA inh-2 inactive, Rabbit aldolase inactive and GAPDH coupling inactive.
For COc1ccc(/C=N/NC2=NS(=O)(=O)c3ccccc32)cc1OC(C)=O the results were AmpC detergent inactive, AmpC inh no detg inactive, RE007 growth inh inactive, Giardia FBPA inh-1 3.55µM, TbPYK inhibitor inactive, LmPK inh inactive, Giardia growth inactive, Mammalian tox inactive, Giardia FBPA inh-2 inconclusive, Rabbit aldolase inactive and GAPDH coupling inactive.
For Nc1nc(=S)c2ncn(C3CCCCC3)c2[nH]1 the results were RE007 growth inh inactive and TbPYK inhibitor inconclusive.
For CC(C)C(=O)OC/C(O)=C(\C#N)c1nc2ccccc2[nH]1 the results were AmpC detergent inactive, AmpC inh no detg inactive, RE007 growth inh inactive, Giardia FBPA inh-1 20µM, TbPYK inhibitor inactive, LmPK inh inactive, Giardia growth inactive[10.4 µM], Mammalian tox inactive, Giardia FBPA inh-2 inactive, Rabbit aldolase inactive and GAPDH coupling inactive.
`CC(C)OC(=O)CC1C(=O)NCCN1C(=S)NC(=O)c1ccccc1` (stereo not drawn) gave AmpC detergent inactive, AmpC inh no detg inactive, RE007 growth inh inactive, Giardia FBPA inh-1 11.2µM, TbPYK inhibitor inactive, LmPK inh inactive, Giardia growth inactive, Mammalian tox inactive, Giardia FBPA inh-2 inactive, Rabbit aldolase inactive and GAPDH coupling inactive.
Screening CC(CSC(=O)c1ccccc1)C(=O)N1CC(Sc2ccccc2)CC1C(=O)O (stereo not drawn) returned TbPYK inhibitor inactive.
COc1cc(-c2n[nH]c(=S)n2C(C)c2ccccc2)cc(OC)c1OC (stereo not drawn) was read as AmpC detergent inactive, AmpC inh no detg inactive, RE007 growth inh inactive, Giardia FBPA inh-1 inactive, TbPYK inhibitor inconclusive and LmPK inh inconclusive.
Screening Cc1cccn2cc(-c3ccccc3)nc12 returned AmpC detergent inconclusive, AmpC inh no detg inactive, RE007 growth inh inactive, Giardia FBPA inh-1 inactive, TbPYK inhibitor inactive and LmPK inh inconclusive.
Screening O=c1cnnc(N/N=C/c2ccccn2)[nH]1 returned AmpC detergent inactive, AmpC inh no detg inactive, RE007 growth inh inactive, Giardia FBPA inh-1 0.792µM, TbPYK inhibitor inactive, LmPK inh inactive, Giardia growth inactive, Mammalian tox inconclusive, Giardia FBPA inh-2 inactive, Rabbit aldolase inactive and GAPDH coupling inactive.
For O=C(O)CC/C(=N/Nc1ncc(C(F)(F)F)cc1Cl)C(=O)O the results were AmpC detergent inactive, AmpC inh no detg inactive, RE007 growth inh inactive, Giardia FBPA inh-1 11.2µM, TbPYK inhibitor inactive, LmPK inh inactive, Giardia growth 15.8µM, Mammalian tox inactive, Giardia FBPA inh-2 inactive, Rabbit aldolase inactive and GAPDH coupling inactive.
